KDM5B inhibitor: Primary screen for KDM5B Histone Demethylases FDH-coupled qHTS | Lysine-specific demethylase 5B (Homo sapiens), Q9UGL1 | KDM5B demethylase, FDH-coupled NADH fluorescence (FDH is formaldehyde dehydrogenase) | Potency, µM (doses to about 57.7 µM), usual class: inhibitors | 220,000 tested, 2.6% active | AID 1347165, 2019; further: potency means the concentration at half of the fitted maximal effect; 0% is about no effect; nearly all actives have a fitted effect of over 70% in size
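Coupled FDH/NAD⁺ fluorescence readout. KDM5BΔAP 200 nM final; compound titration, 10 min RT preincubation; substrate mix 12.5 µM H3K4me3, 25 µM 2-OG, 50 µM Fe(II), 100 µM ascorbate, 0.25 mM NAD⁺, 0.25 U/mL FDH; ΔRFU over 30 min.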
IP6K1 inh: Primary qHTS assay for small molecule inhibitors of Inositol hexaphosphate kinase 1 (IP6K1). Inositol hexakisphosphate kinase 1 (Homo sapiens), Q92551. IP6K1 kinase, ADP-Glo luminescence, 2 h; stronger effect = lower value. activity change, % (series mostly up to about 58 µM). 140,000 tested, 0.81% active; in the data active means activity change below about -25%; further: on the % scale 0 is the no-effect control and ±100 the full control effect
Target sequence (Q92551 whole entry, looked up): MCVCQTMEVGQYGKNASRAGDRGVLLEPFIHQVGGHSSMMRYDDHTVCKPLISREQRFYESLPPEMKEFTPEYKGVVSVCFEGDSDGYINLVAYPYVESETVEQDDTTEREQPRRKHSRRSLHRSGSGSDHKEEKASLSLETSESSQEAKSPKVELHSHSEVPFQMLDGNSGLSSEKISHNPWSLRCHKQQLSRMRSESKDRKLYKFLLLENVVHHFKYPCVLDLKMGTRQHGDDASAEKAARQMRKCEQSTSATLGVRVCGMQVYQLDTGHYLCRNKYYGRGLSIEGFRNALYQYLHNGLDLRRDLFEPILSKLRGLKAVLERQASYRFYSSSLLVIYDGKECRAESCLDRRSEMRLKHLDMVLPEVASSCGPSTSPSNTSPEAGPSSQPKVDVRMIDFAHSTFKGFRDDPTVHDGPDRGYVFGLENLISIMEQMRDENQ
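ADP-Glo luminescence measures ADP made by human IP6K1 during a 2 h RT reaction with ATP/IP6 (mix at 1.3 mM/130 uM); top library doses 57.5 and 19.1 uM final.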
SNCA expr inh: Primary qHTS assay for inhibitors of alpha-synuclein gene (SNCA) expression; HEK-293 SNCA-luciferase knock-in, luminescence, 24 h; Potency, µM (highest dose often 57.2 µM), for inactives: at the top dose activity change, negative = inhibition, hits mostly inhibitors; 140,000 tested, 0.17% active;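 further: potency means the concentration at half of the fitted maximal effect; plate controls were DMSO cells for no effect and cell-free wells for full effect; nearly all actives have a fitted effect of over 45% in size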
SNCA viab count: GF-AFC viability counterscreen for inhibitors of alpha-synuclein gene (SNCA) expression. HEK-293-SNCA-luc viability, GF-AFC fluorescence, 24 h. 150,000 tested, 0.12% active. Potency, µM (series often up to 57.1 µM), inactives show at the top dose activity change, negative = cytotoxicity, most hits filed as cytotoxic. AID 1671193, 2021;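 further: potency means the concentration at half of the fitted maximal effect; 0% = DMSO-treated cells and -100% = medium-only wells without cells; nearly all actives have a fitted effect of over 30% in size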
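HEK-293-SNCA-luc cells (1500/well) plated 24 h, then exposed 24 h to a dilution series; GF-AFC added 30 min at 37C, fluorescence 405/540 nm; normalised to medium-only and DMSO wells, Hill fit.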
* marks the source's active call; other numbers are inactive results; i = inactive; ? = inconclusive; / = no result shown; ! = not active in a repeat; [ ] = dose if it differs, or a comment. In the library only some 2.8% were active in any assay of this set; here they are far more common. Unless noted, the call rests on the fitted dose curve; in most records, active means well fitted curve in the direction sought with a large enough effect; inconclusive means small, poorly fitted or top-dose-only effect, or another doubt; inactive means no such curve, though single readings can be large; an effect the other way counts as inactive or inconclusive.

SMILES	KDM5B inhibitor	IP6K1 inh	SNCA expr inh	SNCA viab count
Cc1ccc2oc([C@H]3CCN(Cc4cccc(Cl)c4)C3)nc2c1	?	18	72%[87.6 µM]	14%[87.6 µM]
COc1cc(OC)c(C(=O)N[C@H]2COC[C@H]2Cc2cc(C)no2)cc1OC	20µM*	45	-19%	12%
CC1(C)[C@H]2CC[C@@H](CNC(=O)c3cccc(Br)c3)[C@@H]1C2	i	0	-7%[87.6 µM]	-15%[87.6 µM]
COc1ccc(CN2Cc3[nH]cnc3C[C@H]2C(=O)NCc2ccc(Cl)cc2)c2ccccc12	?	1	?	?
CC1=C(C(=O)OC(C)C)C(c2ccccc2F)N2C(CC(=O)N3CCCC3)=CSC2=N1 (stereo unspecified)	?	-6	-11%	-5%
CC(C)S(=O)(=O)N1CCC(Nc2cccnc2)C1 (stereo unspecified)	8.9µM*	10	-1%	-7%
COc1cccc(CNC(=O)CN2C(=O)NC3(CCCCC3)C2=O)c1OC	i	0	2%	4%
CN(C)CCNC(=O)c1ccc(-c2ccc(N3CCCCCC3)nc2)cc1	25µM*	-6	130%	-10%
Cc1ccc(NC(=O)N2CCc3c(c4ccccc4n3C)C2)cc1	22µM*	5	38%	3%
COc1ccc(OCC(=O)Nc2ncc(-c3ccc(OC)nc3)c3c2OCC3)cc1	i	-11	-4%[87.6 µM]	-9%[87.6 µM]
CCc1ccc([S+](=O)([O-])c2nnn3c2nc(NCCCOC)c2ccccc23)cc1	89µM*	-5	7%	5%
CC1(C(=O)NCCCn2ccnc2)CCc2cnc(NCc3ccccc3)nc21 (stereo unspecified)	40µM*	2	?	-6%[87.6 µM]
CC(C)Nc1ncnc2c1CN(C1CCCNC1)C(=O)CN2C (stereo unspecified)	63µM*	-2	3%	5%
CCC1Oc2ccc(NC(=O)Cc3cccs3)cc2CN(Cc2ccc(OC)cc2)C1=O (stereo unspecified)	i	-7	4%	-1%
COc1ccc(CC(=O)NC(C)c2nnc(SCC(=O)c3ccc(Cl)cc3)n2C)cc1 (stereo unspecified)	i	/	/	/
O=C(CN1CC2CC(C1)[C@H]1CCCC(=O)N1C2)NCCCN1CCCc2ccccc21 (stereo partly specified)	14µM*	-2	11%	0%
CC(C)N(C)S(=O)(=O)c1ccc2c(c1)CCN(C(=O)c1cscn1)C2	i	8	4%	-8%
COC(=O)C1=C(C)N=C2SC=C(CC(=O)N(C)Cc3ccco3)N2C1c1ccc(Cl)cc1 (stereo unspecified)	18µM*	10	-8%	19%
CC(CCc1ccccc1)NCc1ccc(C(=O)O)cc1 (stereo unspecified)	i	/	/	/
COC(=O)CNC(=O)c1cc(-c2ccc(Cl)nc2)nc2c1cnn2C	79µM*	1	4%	-6%
Cc1nc(Nc2n[nH]c3c2CN(C(=O)NC(CN(C)C)c2ccccc2)C3(C)C)c2sccc2n1 (stereo unspecified)	/	-5	/	7.5µM*
COc1ccc(NC(=O)c2cnc[nH]2)cc1	i	-3	14µM*	-12%
COc1ccc(C(=O)Nc2ccc3[nH]ccc3c2)cc1	i	/	/	/
COc1cccc(-c2cc3c(ccn3Cc3cccnc3)c(C3=CCOCC3)n2)c1OC	28µM*	10	-12%[87.6 µM]	-14%[87.6 µM]
Cc1c(O)cccc1C(=O)N1CCC2(CC1)CN(C)CCN2C	i	18	1%	-2%
SMILES	KDM5B inhibitor	IP6K1 inh	SNCA expr inh	SNCA viab count
CC1(CCCCN2CCOCC2)COc2ccc(C(=O)Nc3cccc(Cl)c3)cc2N1 (stereo unspecified)	?	4	22%	8%
O=C(CCc1ccc(O)cc1)NNC(=S)NCCc1ccccc1	i	/	/	/
CN1CCN(CCNC(=O)c2ccc(-c3ccc(N4CCCCCC4)nc3)cc2)CC1	22µM*	2	23%	-17%
Cc1ccccc1CNC(=O)CCc1ccnc(N2CCOCC2)c1	22µM*	-8	3%	13%
CN(C)c1ccc(CN[C@H]2C[C@H]3C(=O)NC[C@@H](CCC(=O)Nc4ccccc4)N3C2)cc1	i	15	51%	-3%
C=CCNC(=O)c1ccc(N2CC3CC(C2)[C@H]2CCCC(=O)N2C3)nc1 (stereo partly specified)	25µM*	12	0%	?
COCC(=O)NC1CCN(c2ccc3nnc(C4CC4)n3n2)C1 (stereo unspecified)	/	6	/	/
CCNc1ncnc2sc3c(c12)CCN(Cc1ccc[nH]1)C3	28µM*	-3	?	-21%
COc1cccc(NC(=O)c2ccc3c(c2)NC(C)(COc2cccnc2)CO3)c1 (stereo unspecified)	?	-9	-25%[87.6 µM]	?
COc1ccccc1CN1CC[C@@H]2OCC(=O)N(Cc3c[nH]c4ccccc34)[C@H]2CC1	?	-11	-7%[87.6 µM]	-9%[87.6 µM]
COCCNC(=O)c1ccc2c(c1)N(C)C(CC(=O)NCc1ccon1)CO2 (stereo unspecified)	28µM*	4	-26%	?
O=C(NCC1Cn2cccc2CN1Cc1cccnc1)Nc1ccccc1 (stereo unspecified)	?	5	17%	-4%
CCn1cnnc1CCNC(=O)c1cc(-c2ccc(C)cc2)nc2ccccc12	28µM*	9	?	3%
CCOc1ccccc1C(=O)N1CCC2(CC1)CN(c1ncccn1)CC2CO (stereo unspecified)	32µM*	7	22%	-12%
COCCN(Cc1cccs1)C(=O)C1CC1	i	/	/	/
CSc1ccc(/C=N/N=C(c2ccccc2)c2ccccc2)cc1	i	/	/	/
C[C@@H]1C(=O)O[C@H]2[C@H]1CC[C@@]1(C)Cc3sc(NC(=O)c4ccc(N(C)C)cc4)nc3[C@@H](C)[C@H]21	28µM*	22	17%	0%
Cc1cccc(CN2CCCn3nc(C)c(-c4ccccc4-c4ccccc4)c32)n1	?	3	4.5µM*	?
CC(C)(C)OC(=O)N1CC(Nc2ccc(O)cc2)C1	8.9µM*!	-18	?	?
O=C(Nc1ccc(-c2nnc3n2CCCC3)cc1)c1cc(-c2ccccc2)n[nH]1	32µM*	-4	33%	7%
O=C(NCCc1csc(-c2ncccn2)n1)C1NCCc2[nH]cnc21 (stereo unspecified)	i	-11	-6%	-11%
COc1ccc(N2CC(c3noc(-c4cc(OC)cc(OC)c4)n3)CC2=O)cc1 (stereo unspecified)	?	16	-2%	0%
Cc1ccc(C)c(C(=O)NCc2nnc3cc(-c4nc(C)no4)ccn23)c1	25µM*	6	-4%	10%
COc1cccc(-c2nc3cnccn3c2NCCC(=O)N2CCCC(C)C2)c1 (stereo unspecified)	28µM*	6	2%	?

Assay outcomes (PubChem BioAssay)
